High-throughput results (PubChem)
Shown are actives, neighbours in structure and some others; about 2.9% of the full set was active somewhere.
NadD block: NadD (S. aureus) enzyme inhibition | hit rate 0.78% among 360,000 | inhibition, % at 20 µM | purified NadD enzyme, colorimetric absorbance read-out; in the data active means inhibition above about 26%
GRK2 inh: inhibitors of human GRK2 displacing RNA aptamer. bead flow cytometry, FAM-aptamer displacement from GRK2. inhibition of aptamer binding, % at 10 µM. hit rate 0.59% among 330,000. AID 488847;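 active means inhibition of aptamer binding above 40%, roughly 3 SD of noise, on plates passing a quality check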;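 further: median bead fluorescence of bound FAM aptamer so fluorescent compounds give negative values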
Target sequence (P25098 whole entry, looked up): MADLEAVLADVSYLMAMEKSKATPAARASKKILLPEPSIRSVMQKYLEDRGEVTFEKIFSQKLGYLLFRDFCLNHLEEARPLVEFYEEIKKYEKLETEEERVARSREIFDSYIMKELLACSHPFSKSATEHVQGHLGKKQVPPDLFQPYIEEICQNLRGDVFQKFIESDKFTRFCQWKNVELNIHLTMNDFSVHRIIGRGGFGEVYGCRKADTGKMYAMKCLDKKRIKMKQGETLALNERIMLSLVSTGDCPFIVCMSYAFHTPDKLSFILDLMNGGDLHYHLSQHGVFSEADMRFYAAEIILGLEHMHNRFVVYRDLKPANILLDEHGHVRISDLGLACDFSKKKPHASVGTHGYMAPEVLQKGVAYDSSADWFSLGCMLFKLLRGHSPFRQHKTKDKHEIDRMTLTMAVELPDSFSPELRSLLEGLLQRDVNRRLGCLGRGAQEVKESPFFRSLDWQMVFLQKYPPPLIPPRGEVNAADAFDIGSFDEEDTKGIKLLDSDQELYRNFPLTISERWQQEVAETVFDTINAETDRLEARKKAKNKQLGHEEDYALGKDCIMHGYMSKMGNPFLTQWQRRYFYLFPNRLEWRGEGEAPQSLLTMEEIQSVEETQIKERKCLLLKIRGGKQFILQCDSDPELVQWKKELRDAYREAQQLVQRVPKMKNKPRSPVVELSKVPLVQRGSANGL
PP1 inh: counter-screen for PP5 inhibitors: inhibitors of human PP1-alpha; AID 2235; purified PP1alpha, OMFP fluorescence; hit rate 0.9% among 320,000; inhibition, % at 6.7 µM;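 active means inhibition above the mean inhibition of all tested compounds plus 3 SD, computed separately for each screening campaign, cut at about 15% in these data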
Granule exo inh: lytic granule exocytosis inhibition. TALL-104 LAMP-1 surface exposure, flow cytometry; cells stimulated with thapsigargin and PMA. inhibition, % at 10 µM. hit rate 0.66% among 360,000. AID 651702;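 active means inhibition above about 55%, limit read from the data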
B2AR ag: activates human beta-2 adrenergic receptor causing internalization; P07550; Am2.2-beta2AR cells, FAP receptor internalization, flow cytometry; response, % (test concentration not listed); hit rate 0.43% among 340,000; AID 504454;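 active means response above a set limit, near 3 SD of response in nonfluorescent compounds, cut at about 42% in these data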
GRK2 inh confirm: human GRK2 inhibition confirmation, cherry pick 1. shares compounds with GRK2 inh. bead-bound GRK2, FAM-aptamer displacement, flow cytometry. aptamer displacement, % at 10 µM. hit rate 4% among 2,000;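 active means aptamer displacement above 40%, near three times the noise of non-fluorescent compounds, on plates passing quality checks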;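 further: negative values mostly reflect intrinsic compound fluorescence rather than true enhancement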
Aptamer quench 1: fluorescent aptamer quenching in GRK2 counter-screen dose response; Fluorescent RNA aptamer beads, flow cytometry; hits give high values; shares compounds with GRK2 inh; 110 tested, under 10 active; fluorescence change (kMESF span), kMESF (test concentration not listed);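 active means compounds whose bead fluorescence drops by more than 37 kMESF across the dose range, marking them as dye quenchers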
FAM quench CP1: aptamer fluorescence quenching in GRK2 counter-screen; AID 504580; shares compounds with GRK2 inh; 2,000 tested, under 10 active; Carboxyfluorescein RNA aptamer on beads, flow cytometry quenching; hits give low values; fluorescence response (% of DMSO), % at 10 µM;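 active means compounds that quench the bead-bound fluorescent RNA probe, cutting fluorescence to under half of the solvent control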;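 further: counterscreen run without GRK2 so only probe quenching by compound is measured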
* = called active by the depositor; nt = not tested or not shown.

SMILES	NadD block	GRK2 inh	PP1 inh	Granule exo inh	B2AR ag	GRK2 inh confirm	FAM quench CP1	others
O=c1[nH]c2cc3c(cc2cc1CN(Cc1cccnc1)Cc1nnnn1Cc1ccco1)OCCO3	19.9	4.0	13.2	-3.7	-15.0	nt	nt
O=C(Nc1ccc(Cl)cn1)c1ccc(-c2ccc(Cl)c(Cl)c2)o1	1.7	3.0	-2.9	-1.3	-3.6	nt	nt
O=C(CSc1nc2[nH]ncc2c(=O)[nH]1)Nc1ccc(OC(F)(F)F)cc1	-2.7	65.0*	-5.5	-0.9	-1.8	-1.6	101.8
Cc1cc(C)c2nc(N3CCC(C(=O)NCCCN4CC(C)CC(C)C4)CC3)sc2c1 (configuration not stated)	-4.7	0.0	-0.5	10.6	37.2	nt	nt
CN(C(=O)c1ccc(NC(=O)Cc2ccc(NC(=O)C3CCN(C(=O)C4CCC4)CC3)cc2)cc1)C1CC1	-0.2	69.0*	-0.4	-11.2	-5.3	1.8	97.2
CCC(c1nnnn1Cc1ccco1)N(CCc1ccccc1)Cc1cc2cc(C)ccc2[nH]c1=O (configuration not stated)	8.0	2.0	7.9	3.0	1.2	nt	nt
CCC1CC(C(=O)Nc2ccccc2)C(=O)O1 (configuration not stated)	-1.5	69.0*	1.1	-4.6	3.6	0.1	100.6
C[C@H](CO)N1C[C@H](C)[C@@H](CN(C)S(C)(=O)=O)Oc2ccc(NC(=O)c3ccncc3)cc2C1=O	2.3	3.0	nt	-5.2	-0.1	nt	nt
CCN1C(N(C)C)=NC[C@@H]1Cc1ccccc1	0.6	73.0*	1.1	4.4	0.9	-0.6	103.8
CCOc1cc(N2CCOCC2)c(OCC)cc1NC(=O)c1cc(S(=O)(=O)N2CCOCC2)ccc1Cl	0.0	nt	nt	-0.4	0.7	0.8	97.6
CCOc1ccc(C(=O)OCC(=O)Nc2cccnc2Cl)cc1OCC	-7.1	0.0	nt	-2.6	8.9	nt	nt
CCOC(=O)CNC(=O)c1sc(NC(=O)c2ccccc2F)nc1C	0.3	59.0*	-2.4	13.4	-4.6	0.9	113.2
COc1cc(C(=O)NCc2nnc(SCC(=O)Nc3cc(C)on3)o2)cc(OC)c1OC	-5.2	74.0*	1.5	-1.4	-3.5	0.0	103.2
COc1ccc(CCNC(=S)Nc2ccc(OC)cc2)cc1	3.4	52.0*	-0.5	-7.9	0.0	-8.0	96.1
O=C(c1cccc(C(=O)N2CCN(c3ccccc3F)CC2)c1)N1CCN(c2ccccc2F)CC1	-16.4	5.0	-3.7	1.5	4.3	nt	nt
COC(=O)C(Cc1ccccc1)NC(=O)CC(C)CC(=O)Nc1ccc(C)cc1 (configuration not stated)	10.9	46.0*	0.0	-3.5	12.6	1.1	99.8
Cc1nc2ccccc2n1CCc1nc2c3ccccc3nc(=S)n2[nH]1	5.3	0.0	0.9	3.6	-12.8	nt	nt
COC(=O)[C@H](Cc1ccccc1)NC(=O)N1CCN(Cc2ccccc2)CC1	2.7	0.0	-5.4	-5.2	5.6	nt	nt
Cc1c(N2C(=O)c3ccc4c5c(ccc(c35)C2=O)CC4)c(=O)n(-c2ccccc2)n1C	20.4	46.0*	10.5	-1.5	3.0	31.6	89.0
Cn1c(=O)oc2cc(S(=O)(=O)NCc3ccccn3)ccc21	-3.2	52.0*	-1.0	7.8	-7.2	3.2	99.6
Nc1nonc1-n1nnc(C(=O)N/N=C/c2ccc(OCc3ccccc3)cc2)c1COc1ccc(F)cc1	23.6	0.0	-1.9	5.1	7.8	nt	nt
CC(=O)Nc1cccc(NC(=O)C(=O)c2cn(CC(=O)N3CCCC3)c3ccccc23)c1	3.1	nt	nt	-2.6	nt	nt	nt
CNC[C@H](Cc1cccc2ccccc12)NC[C@H](CCSC)NCC1CCC(C(C)(C)C)CC1 (some centres not stated)	nt	0.0	nt	nt	nt	nt	nt
N#Cc1cc(C(=O)c2cc(Cl)ccc2O)cn(-c2ccccc2)c1=O	-2.6	11.0	1.3	-6.5	-0.5	nt	nt
CC1(C)CC(NS(=O)(=O)c2ccc(S(N)(=O)=O)cc2)CC(C)(C)N1	-4.0	0.0	-0.1	-6.4	-3.3	nt	nt
CC(=O)c1cccc(NC(=O)CSCc2ccccc2)c1	0.0	43.0*	-1.7	-0.7	2.5	-1.6	98.7
Cc1oc(-c2ccc(Cl)cc2)nc1CN1CCCC(C(=O)NCc2ccco2)C1 (configuration not stated)	-2.2	3.0	-2.8	-1.4	-5.6	-1.6	96.9
